The test system of experiment [1] is Plasmodium falciparum Sir2 (PF13_0152, Sir2A). The experiment is described as follows: pfSir2 binders on small-molecule microarrays, primary screen, biochemical, small-molecule microarray, 635 nm fluorescence (AID 1098).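 Note: score merges spot fluorescence intensity with its signal-to-noise ratio.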 Conditions: small-molecule microarray binding, fluorescence 635 nm; higher = more signal.
A short description of experiment [2]: small-molecule microarray binders of probe aDKK1, primary screen, biochemical, biotinylated probe, 635/667 nm fluorescence (AID 1099).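 Note: score merges 667nm spot fluorescence with signal to noise across triplicate slides; reference of the scale not given here.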 Conditions: higher = more signal.
Experiment [3] can be described thus: small-molecule microarray binders of probe aCHRDL2, primary screen, biochemical, biotinylated probe, 635/667 nm fluorescence (AID 1100). Conditions: higher = more signal.
The nature of experiment [4]: splicing luciferase reporter signal modulators, primary screen, spliceosome inhibition project, cell-based, HEK293, splice +/- reporter (AID 1101).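 Note: HEK293 cells carrying a splicing-competent luciferase reporter gene; test concentration not given here.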 Conditions: luminescence, 24 h, higher = more signal, called active from +8 up or from −8 down.
The target in experiment [5] is Fibroblast growth factor 10 (Homo sapiens) (UniProt O15520). Nature of the experiment: FGF10 binders on small-molecule microarrays, primary screen, biochemical, small-molecule microarray, 635 nm fluorescence (AID 1102). Conditions: FGF10 binding, fluorescence 635 nm, higher = more signal.
Experiment [6] concerns glycogen synthase kinase-3 (GSK3A per assay name; protocol says GSK3B). The experiment is described as follows: GSK3 binders on small-molecule microarrays, primary screen, biochemical, small-molecule microarray, 635 nm fluorescence, GSK3A (AID 1103). Note: the record names both GSK3A and GSK3B. Conditions: small-molecule microarray binding, fluorescence 635 nm; higher = more signal.
The target in experiment [7] is Epidermal growth factor receptor (Homo sapiens) (UniProt P00533). The experiment is described as follows: EGFR binders on small-molecule microarrays, primary screen, biochemical, small-molecule microarray, 635 nm fluorescence (AID 1104).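 Note: score merges 667 nm emission intensity with spot signal to noise over triplicate slides.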 Conditions: EGFR binding, higher = more signal.
Experiment [8] addresses Follistatin-related protein 3 (Homo sapiens) (UniProt O95633). Nature of the experiment: FSTL3 binders on small-molecule microarrays, primary screen, biochemical, small-molecule microarray, 635 nm fluorescence (AID 1105).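 Note: score merges emission near 667 nm and signal to noise per printed spot across three slides.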 The note with it: FSTL3 binding, higher = more signal.
In experiment [9] the target is Dickkopf-related protein 1 (Homo sapiens) (UniProt O94907). The experiment is described as follows: DKK1 binders on small-molecule microarrays, primary screen, biochemical, small-molecule microarray, 635 nm fluorescence scan (AID 1106).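 Note: score merges emission near 667 nm with signal to noise over three replicate slides.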 Conditions: DKK1 binding, higher = more signal.
Experiment [10] has as its system Inhibin beta A chain (activin A). Nature of the experiment: INHBA (activin A) binders on microarrays, primary screen, biochemical, small-molecule microarray, 635 nm fluorescence scan (AID 1107).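 Note: mouse activin A protein probed at 4.33 µg/mL on printed slides; score merges bound-protein fluorescence near 667 nm with spot signal-to-noise.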 The note with it: small-molecule microarray binding, higher = more signal.

The source made the active and inactive calls.

Epidermal growth factor receptor (Homo sapiens), sequence (P00533 whole entry, looked up): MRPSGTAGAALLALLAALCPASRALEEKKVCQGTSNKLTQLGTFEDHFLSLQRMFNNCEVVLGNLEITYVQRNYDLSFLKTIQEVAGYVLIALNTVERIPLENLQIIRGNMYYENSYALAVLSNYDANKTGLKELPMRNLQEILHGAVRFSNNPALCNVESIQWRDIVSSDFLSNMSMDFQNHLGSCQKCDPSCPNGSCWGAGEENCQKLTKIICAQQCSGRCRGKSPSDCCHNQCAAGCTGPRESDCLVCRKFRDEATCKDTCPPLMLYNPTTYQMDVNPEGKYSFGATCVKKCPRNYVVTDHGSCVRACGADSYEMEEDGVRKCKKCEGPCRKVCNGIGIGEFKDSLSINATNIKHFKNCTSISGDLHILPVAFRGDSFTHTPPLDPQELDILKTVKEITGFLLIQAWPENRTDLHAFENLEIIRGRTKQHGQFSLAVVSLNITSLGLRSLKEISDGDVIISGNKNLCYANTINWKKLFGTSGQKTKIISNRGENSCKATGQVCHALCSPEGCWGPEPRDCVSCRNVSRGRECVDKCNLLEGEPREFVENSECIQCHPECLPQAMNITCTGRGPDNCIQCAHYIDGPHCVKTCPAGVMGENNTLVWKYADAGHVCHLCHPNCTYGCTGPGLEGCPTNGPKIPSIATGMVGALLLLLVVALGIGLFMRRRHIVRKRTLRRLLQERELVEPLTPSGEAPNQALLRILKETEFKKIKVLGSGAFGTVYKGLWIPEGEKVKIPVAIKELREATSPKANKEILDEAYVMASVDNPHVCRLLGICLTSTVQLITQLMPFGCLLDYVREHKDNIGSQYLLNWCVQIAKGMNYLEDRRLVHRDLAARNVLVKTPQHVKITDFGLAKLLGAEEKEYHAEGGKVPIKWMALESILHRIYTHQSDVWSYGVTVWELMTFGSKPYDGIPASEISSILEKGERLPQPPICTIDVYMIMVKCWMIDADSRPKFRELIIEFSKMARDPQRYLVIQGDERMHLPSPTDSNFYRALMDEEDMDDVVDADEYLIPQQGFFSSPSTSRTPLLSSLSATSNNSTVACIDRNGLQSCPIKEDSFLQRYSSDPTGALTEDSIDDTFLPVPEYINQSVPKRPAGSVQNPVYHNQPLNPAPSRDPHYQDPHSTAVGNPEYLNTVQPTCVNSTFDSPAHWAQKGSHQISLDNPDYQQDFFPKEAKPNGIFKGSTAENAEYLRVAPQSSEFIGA
Fibroblast growth factor 10 (Homo sapiens), sequence (O15520 whole entry, looked up): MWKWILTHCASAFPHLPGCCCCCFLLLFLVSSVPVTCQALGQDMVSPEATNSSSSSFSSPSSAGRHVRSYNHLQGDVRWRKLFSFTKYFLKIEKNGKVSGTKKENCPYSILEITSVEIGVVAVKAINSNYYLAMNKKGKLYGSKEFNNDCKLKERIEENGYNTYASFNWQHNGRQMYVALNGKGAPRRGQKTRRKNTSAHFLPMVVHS
Dickkopf-related protein 1 (Homo sapiens), sequence (O94907 whole entry, looked up): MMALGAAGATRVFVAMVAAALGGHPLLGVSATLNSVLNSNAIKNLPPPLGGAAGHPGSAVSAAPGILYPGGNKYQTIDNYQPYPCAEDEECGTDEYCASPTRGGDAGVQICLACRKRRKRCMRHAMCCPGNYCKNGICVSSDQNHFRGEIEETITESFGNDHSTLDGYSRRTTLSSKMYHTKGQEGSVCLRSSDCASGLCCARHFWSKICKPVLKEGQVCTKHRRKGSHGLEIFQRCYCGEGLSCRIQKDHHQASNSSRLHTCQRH
Follistatin-related protein 3 (Homo sapiens), sequence (O95633 whole entry, looked up): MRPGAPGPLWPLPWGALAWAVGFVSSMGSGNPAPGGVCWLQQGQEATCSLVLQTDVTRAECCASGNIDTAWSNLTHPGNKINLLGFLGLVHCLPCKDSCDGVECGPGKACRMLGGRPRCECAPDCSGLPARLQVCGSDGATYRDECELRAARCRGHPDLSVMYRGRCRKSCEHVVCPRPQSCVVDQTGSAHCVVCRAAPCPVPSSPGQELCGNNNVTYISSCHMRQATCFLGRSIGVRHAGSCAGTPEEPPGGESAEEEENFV

Take `Cc1ccc(F)cc1S(=O)(=O)N[C@@H]1CCN(Cc2ccc(C(F)(F)F)cc2)C1`: the composite z-score in [1] is -0.245; in experiment [2], 0.735; in experiment [3], -0.565; in experiment [5], -0.425; in [6], -1.41; in experiment [7], -0.444. The composite z-score in experiment [8] was -0.769; in experiment [9] it was 0.0494; in experiment [10], -0.127. For the same compound, in experiment [4], the z-score was 0.169 (inactive).

As to `O=c1cccc(-c2ccc3ccccc3c2)o1`, the composite z-score in experiment [1] is -0.271; in experiment [2], 0.216; in experiment [3], 0.591; in [5] it was -0.0487; in [6], -0.964; in [7], 0.0697. The figures for the composite z-score in experiment [8], in experiment [9] and in experiment [10] were -0.0172, -0.139 and 1.15, respectively. In experiment [4], the z-score was -0.823 (inactive).

For `C[N+](C)(C)CCCC[C@@H]1NC(=O)[C@@H]2C[C@H](C(=O)NCCCCCCNC(=O)CS)[C@H](c3cccc(OCCO)c3)N2C1=O`, the composite z-score is 1.58 in experiment [1]; -0.209 in experiment [2]; 0.111 in [3]; 0.0947 in [5]; -0.755 in [6]; -1.01 in [7]. The composite z-score in experiment [8] is -0.0324; in [9] it was 0.383; in experiment [10] it was 0.439. Moreover, the z-score in experiment [4] was -0.451 (inactive).

On to `CO[C@H]1O[C@H](CO)[C@@H](OC(=O)Nc2ccc3c(c2)OCO3)[C@H](OC(=O)Nc2ccc3c(c2)OCO3)[C@H]1OC(=O)Nc1ccc2c(c1)OCO2`, for which the composite z-score in [1] was 1.49; in experiment [2], -0.0124; in [3], 0.392; in experiment [5], 1.24; in experiment [6], 1.33; in experiment [7], 0.258. Moreover, the figures for the composite z-score in experiment [8], in experiment [9] and in experiment [10] were 0.878, 0.101 and 1.14, respectively. In experiment [4], the z-score was -0.295 (inactive).

For the compound `COCCCNC(=O)[C@]1(Cc2ccccc2N=[N+]=[N-])N=C(c2ccc(OCCCO)cc2)O[C@@H]1c1ccccc1CN=[N+]=[N-]`, the composite z-score in experiment [1] is 1.09; in experiment [2], 1.2; in experiment [3] it was 1.01; in experiment [5] it was 1.26; in [6] it was 0.644; in [7] it was 0.504. For the same compound, the composite z-score in [8] worked out at 0.912; in [9], 0.318; in experiment [10], 0.928. The z-score in experiment [4] was -0.4 (inactive).

Take `CCCNC(=O)[C@@]1(C)c2ccccc2C(=O)N(C(C)C)[C@H]1c1ccc(CO)cc1`: the composite z-score is 1.2 in [1]; 0.695 in [2]; 1.09 in [3]; -0.668 in experiment [5]; -0.743 in [6]; -1.14 in experiment [7]. In addition, the composite z-score in [8] was -0.737; in experiment [9] it was -0.612; in [10] it was -0.105. Further, the z-score in experiment [4] was 0.208 (inactive).

In the case of `CN(C)CCCC[C@@H]1NC(=O)[C@@H]2C[C@H](C(=O)NCCCCCN)[C@H](c3ccc(O)cc3)N2C1=O`, the composite z-score in [1] was 0.016; in [2], 0.442; in experiment [3] it was 0.916; in experiment [5], -0.008; in experiment [6], 0.31; in [7], -0.912. The composite z-score in experiment [8] is -1.25; in [9] it was -0.722; in experiment [10], -0.273. Besides, the z-score in experiment [4] is -0.159 (inactive).

As for `C=C(CCCC)C(=O)CC[C@H](OC(C)=O)c1ccc(CO)o1`, the composite z-score in experiment [1] was 0.621; in [2], -0.402; in [3], -0.456; in experiment [5], 0.123; in [6], 0.2; in experiment [7], -0.567. The composite z-score in [8] is -0.139; in [9], -0.0639; in [10] it was 1.24. Further, the z-score in experiment [4] is -1.14 (inactive).

Regarding `C=CCCN(CC#C[C@H]1Oc2ccccc2S(=O)(=O)N2CCC[C@@H]12)S(=O)(=O)c1ccc(C)cc1`, the composite z-score in experiment [1] is 0.327; in experiment [2], -0.342; in [3], -0.289; in experiment [5], 0.371; in experiment [6] it was 0.0464; in experiment [7] it was 0.185. The composite z-score in experiment [8] came to 0.485; in experiment [9], 0.435; in experiment [10], 1.45. For the same compound, the z-score in [4] was 3.09 (inactive).

On to `O=C1O[C@H](c2ccccc2)[C@H](c2ccccc2)N2[C@H]1[C@@H](C(=O)Nc1nc3ccccc3s1)[C@]1(C(=O)Nc3ccc(C#CC4=CCCCC4)cc31)[C@H]2c1ccc(OCCO)cc1`, for which the composite z-score was 0.956 in experiment [1]; -0.004 in experiment [2]; 0.54 in [3]; 1 in [5]; 1.3 in experiment [6]; 0.202 in experiment [7]. The composite z-score in experiment [8] was 0.891; in experiment [9], 0.779; in experiment [10], 0.881. For the same compound, the z-score in [4] was -0.718 (inactive).

Consider `C=CCN1Cc2ccccc2C[C@]2(N=C(c3ccc(OCCCO)cc3)O[C@@H]2c2ccccc2)C1=O`, for which the composite z-score is 0.761 in [1]; -0.0119 in [2]; 0.311 in experiment [3]; 1.08 in experiment [5]; 1.29 in [6]; 0.734 in [7]. Also, the composite z-score in experiment [8] amounted to 1.25; in [9], 0.838; in experiment [10], 1.31. Further, the z-score in [4] was -1.44 (inactive).

For the compound `O=C(NCC(O)CO)[C@@]1(Cc2ccccc2)COC(c2ccc(OCCCO)cc2)=N1` (stereo not given in full), the composite z-score was -0.509 in experiment [1]; 0.549 in [2]; 0.536 in experiment [3]; -0.309 in experiment [5]; -0.546 in experiment [6]; -0.198 in [7]. Further, the composite z-score is -1.21 in experiment [8], -0.92 in [9] and 0.656 in experiment [10]. Besides, the z-score in [4] was 0.138 (inactive).

`Oc1ccc2cc[n+](Cc3cccc(OC(F)(F)F)c3)cc2c1`: the composite z-score in experiment [1] is 1.36; in experiment [2] it was -0.319; in experiment [3] it was -0.576; in [5], 0.837; in [6] it was -0.477; in experiment [7], 1.2. For the same compound, the results for the composite z-score in experiment [8], in experiment [9] and in [10] were 1.24, 0.732 and 0.826, respectively. In addition, in experiment [4], the z-score is 0.609 (inactive).

As to `COc1ccc([Si](C)(C)[C@@H]2[C@@H](CCO)O[C@]3(C(=O)N(Cc4ccc(N5C(=O)c6cccc7cccc5c67)cc4)c4ccccc43)[C@H]2C)cc1`, the composite z-score in experiment [1] is 1.03; in experiment [2] it was 0.0129; in experiment [3], 0.598; in [5], -0.66; in experiment [6], -0.445; in experiment [7] it was -1.13. Moreover, the composite z-score in experiment [8] is -0.66; in experiment [9], -0.674; in experiment [10] it was -0.194. Also, the z-score in experiment [4] is -1.11 (inactive).

On to `COC(=O)[C@@]1(Cc2ccc(OC)cc2)[C@H]2c3cc(C(=O)N(C)C)n(Cc4ccc(OC)c(OC)c4)c3C[C@H]2CN1C(=O)c1ccccc1`, for which the composite z-score stood at 0.851 in [1]; 0.476 in experiment [2]; 1.16 in [3]; 0.81 in [5]; 1.28 in experiment [6]; 0.149 in experiment [7]. Besides, the values for the composite z-score in [8], in experiment [9] and in [10] were 0.943, -0.649 and 0.807, respectively. For the same compound, the z-score in [4] is -2.25 (inactive).

`C=C[C@H](OC)[C@@H](OC(=O)Nc1ccc(SC)cc1)c1ccc(OCCO)cc1`: the composite z-score in experiment [1] is 1.08; in [2] it was 0.242; in experiment [3], 0.796; in experiment [5], 0.141; in [6], 0.0735; in [7] it was -0.196. Besides, the composite z-score in [8] is -0.275; in experiment [9], 0.155; in experiment [10] it was -0.176. Moreover, in experiment [4], the z-score was -1.96 (inactive).

Consider `CN1C(=O)C2C=CC(C(O)C(c3ccccc3)c3ccccc3)N(Nc3ccccc3)C2C1=O` (stereo not given), for which the composite z-score in experiment [1] came out at 0.929; in experiment [2], 0.724; in experiment [3], 0.883; in experiment [5], 1.11; in [6], 1.32; in experiment [7], 0.247. The composite z-score in experiment [8] is 1.07; in experiment [9], -0.138; in [10], 0.596. Besides, the z-score in experiment [4] is 0.559 (inactive).

These data come from PubChem BioAssay.
